Assay results reported in PubChem BioAssay AID504941 (Broad Institute, 2011).
About 170 (14%) of roughly 1,200 compounds were called active. No rule for the calls is given here. A selection follows. Entries with a potency or affinity are not part of this list.

Assay: twin-arginine translocation blockade, bacterial reporter – cherry-pick, set 2, plate reader, dose response (AID 504941)
Details: E. coli Tat transport reporter; series mostly up to 38 µM; activity change, negative = inhibition: at the top concentration

Activity change, negative = inhibition, inactive:
COC(=O)c1sc(NC(=O)CSc2nnnn2-c2ccc(C)cc2C)nc1C 13.6%
CN1CC(c2ccccc2Cl)C2(COc3ccccc3C2=O)C12C(=O)Nc1ccccc12 (stereo not given) 39.1%
CC1(C)c2ccccc2N2CC(=O)NC21/C=C/c1ccco1 (stereo not given) 29.5%
CCc1ccc(C(=O)Nc2ccc(S(=O)(=O)Nc3nc(C)cc(C)n3)cc2)o1 5.66%
Cc1ccc2nc(C(=O)O)c(C(=O)O)nc2c1 18.6%
O=C(Cn1c(=O)oc2cc(S(=O)(=O)N3CCc4ccccc43)ccc21)N1CCCCC1 0.63%
O=C(Cn1nnc(-c2ccccc2)n1)N/N=C/c1cccc([N+](=O)[O-])c1O 35%
COc1ccccc1N(CC(=O)NC1CCCC1)C(=O)c1csnn1 25.7%
Cc1cc(=O)oc2cc(OCC(=O)OCC(=O)N3CCc4ccccc43)ccc12 0.129%
CCCCCCc1ccc(N2C[C@H](Cc3ccccc3)[C@@H](CC(=O)NCc3ccc(OC)cc3)C2=O)cc1 29.2%
CCCOc1cc(C)c(S(=O)(=O)N2CCN(C)CC2)cc1C -6.77%
COc1ccc(S(=O)(=O)NCc2ccco2)c2ccccc12 9.03%
COc1ccc(OC)c(S(=O)(=O)NCCc2ccccc2)c1 -12.3%
COC(=O)C1=CN(C(C)C)C=C(C(=O)OC)C1c1cccc(OC)c1 12.3%
COc1ccc(N2C(=O)C3C4C=CC(C4)C3C2=O)nn1 (stereo not given) 2.9%
CCNC(=O)c1ccc(NS(=O)(=O)c2ccccc2)cc1 20.1%
Cc1ccc(-c2cc(C(=O)OCC(=O)N(C)c3c(N)n(Cc4ccccc4)c(=O)[nH]c3=O)c3ccccc3n2)o1 26%
N#CC1=C2SCC(O)(c3ccccc3)N2C(=O)CC1c1ccccc1F (stereo not given) -1.97%
COc1cc(NC(=O)C2CC(=O)NC3=C2C(=O)CC(C)(C)C3)c(OC)cc1Cl (stereo not given) 18.6%
Cn1c(C(=O)NCc2cccs2)cc2c(=O)n(C)c3ccccc3c21 8.97%
COC(C(=O)Nc1ccnn1C1CCN(Cc2ccc(C)o2)CC1)c1ccccc1 (stereo not given) 1.14%
O=C(c1n[nH]c2ccccc12)N1CCOCC1 2.16%
O=C(CSc1cccc[n+]1[O-])Nc1ccccc1C(F)(F)F 12.2%
C/C(Cn1nnc([N+](=O)[O-])n1)=N\NC(=O)c1ccc(O)cc1O 9.9%
CC1CCCCN1S(=O)(=O)c1ccc(NC(=O)c2ccco2)cc1 (stereo not given) 2.51%
CCn1c(C)nc2cc(C(=O)N/N=C/c3ccc(OC)c(O)c3)ccc21 -1.99%
COc1cccc(C2C(C(=O)OC(C)C)=C(C)Nc3ncnn32)c1 (stereo not given) 6.75%
CCN(CC)S(=O)(=O)c1ccc(=O)n(CC(=O)N2Cc3ccccc3CC2C(N)=O)c1 (stereo not given) -7.2%
CC(Sc1nc2ccccc2c(=O)n1C)C(=O)NC1CCCCC1C (stereo not given) -7.32%
Cc1nn(Cc2ccccc2Cl)c(C)c1NC(=O)c1ccn(C)n1 -0.679%
Cn1c(=O)oc2cc(S(=O)(=O)NCCN3CCCCCC3)ccc21 -0.08%
CC(C)Sc1nc2c(c(=O)[nH]c(=O)n2C)n1CCc1ccccc1 -6.57%
CCOCCOc1nc2c(c(=O)n(C)c(=O)n2C)n1Cc1ccc(C)cc1 9.39%
CCn1c(SCC(=O)Nc2ccc(OC)cc2)nc2c1c(=O)n(C)c(=O)n2C -3.88%
CN(C)c1nc(NCc2ccccc2)nc(SCC(N)=O)n1 -14.3%
O=C(CN1CCN(c2ccccc2)CC1)N1N=CCC1c1ccccc1 (stereo not given) -3.44%
Cn1c(-c2ccccc2)cnc1N 7.04%
Cc1nc2ccccc2c(=O)n1CCCO 16.5%
Cc1c(OCC(=O)NCCCN2CCOCC2)ccc2c1oc(=O)c1ccccc12 0.385%
CC(Sc1ccsc1[N+](=O)[O-])C(=O)N1CCN(c2ccccn2)CC1 (stereo not given) 8.43%
N#Cc1ccccc1S(=O)(=O)N1CCN(CC(=O)Nc2ccnn2C2CCCC2)CC1 12.7%
CCN(CC)C(=O)CSc1nc2ccccc2o1 8.86%
COC(=O)c1ccc(C2CC(=O)Nc3cc(OC)c(OC)cc32)cc1 (stereo not given) 1.38%
Cc1ccc(S(=O)(=O)N2CCOCC2)cc1NC(=O)c1cc2ccccc2oc1=O 10.6%
Cc1ccc(NC(=O)/C(=C/c2cccc([N+](=O)[O-])c2)NC(=O)C2CCCCC2)c(C)c1 19.2%
COc1ccc(CN2CSC(=S)N(Cc3ccccc3)C2)cc1 0.18%
Nc1cc(N)nc(SCc2ccc(Cl)cc2)n1 2.74%
O=C(CCCCCNC(=O)c1ccccc1)C[N+](=O)[O-] 9.54%
COCCCNc1nc2c(c(=O)[nH]c(=O)n2C)n1CC(O)COc1cccc(C)c1 (stereo not given) -25.7%
COc1ccc(NC(=O)c2ccc(Oc3ncccn3)cc2)cc1 9.5%
Cn1c(N)c(C(=O)COC(=O)CCCN2C(=O)c3ccccc3C2=O)c(=O)n(C)c1=O 13.1%
O=C(CN1CCN(c2ccccc2F)CC1)NC(=O)NCc1ccccc1 37.5%
COc1ccc(-c2cc(C(F)(F)F)c3c(n2)sc2c(O)cc(=O)[nH]c23)c(OC)c1 3.85%
Nc1ccccc1S(=O)(=O)NC1=NCCCCC1 7.97%
O=C(NCc1ccccc1)c1nc[nH]c1C(=O)N1CCN(c2ccccc2)CC1 -1.54%
CC1CCN(C(=O)c2[nH]cnc2C(=O)N[C@@H](C)C(=O)OC(C)(C)C)CC1 -3.97%
CC(C)(C)OC(=O)NCC(=O)N1CCC(C(=O)O)CC1 0.797%
CC(=O)Nc1ccc(NS(=O)(=O)c2ccc3ccccc3c2)cc1 17.6%
CCc1ccc(N2CC34C=CC(O3)C(C(=O)OC(C)C)C4C2=O)cc1 (stereo not given) 11.4%
COc1ccc(N=Cc2nc(-c3ccccc3)oc2OC(=O)c2ccccc2)cc1 -7.66%
COC(=O)c1c(NC(=O)C(=O)NCCCN2CCOCC2)sc2c1CCCC2 23.1%
Cc1nn2c(SCC(=O)c3cccs3)cc(C(C)(C)C)nc2c1-c1ccccc1 18.4%
CC(C)(C)c1ccc(C(=O)n2cnc3ccccc32)cc1 -4.98%
O=C(O)c1ccc(NS(=O)(=O)c2cc(C(=O)O)ccc2Br)cc1 -5.5%
Cc1ccc(CNC(=O)C2CCCN2C(=O)Nc2ccccc2)cc1 (stereo not given) 6.34%
O=C(O)C1CCCCN1S(=O)(=O)c1ccc(Cl)s1 (stereo not given) 3.43%
Cc1ccc(-n2nnnc2-c2cnc3cc4c(cc3c2C)OCO4)cc1 5.42%
Cc1ccc2nc(NNC(=O)c3ccc(S(=O)(=O)N4CCc5ccccc5C4)cc3)sc2c1 24.4%
O=C(CSc1nnc(-c2ccccc2)n1C1CCCCC1)N1CCCC1 14.9%
Cc1ccnc(NS(=O)(=O)c2ccc(NS(=O)(=O)c3ccccc3)cc2)n1 -7.87%
O=C(CN(Cc1ccco1)C(=O)c1ccccc1F)Nc1ccccc1C(F)(F)F -17.7%
CCc1cccc2c1NC(=O)C2(O)N1CCCC(C)C1 (stereo not given) -0.33%
COc1cccc(C(=O)Nc2cc([N+](=O)[O-])ccc2N2CCN(C)CC2)c1 -5.03%
CS(=O)(=O)N(CC(=O)NC1CCCC1)c1cccc(F)c1 -8.84%
Cc1cccc(NC(=O)CN(c2ccc(F)cc2)S(C)(=O)=O)c1 19.3%
COC(CN(C)C(=O)C1CCCN(S(=O)(=O)c2ccc3c(c2)oc(=O)n3C)C1)OC (stereo not given) 6.34%
CCOC(=O)c1c(NC(NC(C)=O)C(Cl)(Cl)Cl)sc(C(C)=O)c1C (stereo not given) -6.84%
CC(C)(CO)[C@@H](O)C(=O)NCCC(=O)O -1.7%
COc1ccc(-c2nc(C#N)c(NCC3CCCO3)o2)cc1OC (stereo not given) -5.51%
CCNc1nc(OC)nc(Oc2ccc(=O)n(-c3ccccc3)n2)n1 -15.9%
CCCCN(CCCC)C(=O)c1cn(CC)c2cc(N3CCN(C)CC3)c(F)cc2c1=O 282%
CC(C)(C)CC(=O)Nc1ccc(Nc2ccccc2)cc1 2.82%
CC(=O)Nc1cccc(-c2csc(Nc3cc(C)ccn3)n2)c1 -1.58%
Nc1ccc(S(=O)(=O)N2CCCc3ccccc32)cc1 12.9%
NC(=O)c1c(NC(=O)C(=O)N2CCOCC2)sc2c1CCC2 -18.1%
NC(=O)NC(=O)CSc1nc2sc(-c3ccccc3)cc2c(=O)n1-c1ccccc1 -2.99%
CCn1c(CCn2c3ccccc3c3ccccc32)n[nH]c1=S 11.1%
CCc1ccc(NC(=O)Nc2cc(C(=O)NCC3CCCO3)ccc2N2CC3CC(C2)c2cccc(=O)n2C3)cc1 (stereo not given) -5.94%
CCCN=C1N(CC)C[C@@H]2[C@@H]3C(=O)N(C)C(=O)[C@@H]3[C@](Cc3ccccc3)(C(=O)OC)N12 -26.9%
CC(NC(=O)Nc1nccs1)(C(F)(F)F)C(F)(F)F 22.2%
COc1ccc(C2C(C#N)=C(N)Oc3c2sc2nc(C)cc(C)c32)cc1 (stereo not given) 5.99%
COc1cc2c(cc1NC(=O)COC(=O)[C@@H](NC(=O)c1ccccc1)C(C)C)oc1ccccc12 -4.47%
Cc1cccc2c1cnn2C(=O)CCC(=O)N1CC(C)CC(C)C1 (stereo not given) 0.91%
CC(SCC(=O)Nc1ccc(F)cc1)c1nc2ccccc2c(=O)[nH]1 (stereo not given) 19.5%
O=C(c1ccco1)N1CCN(C(=O)c2ccc(CS(=O)c3ccc(F)cc3)o2)CC1 (stereo not given) -9.83%
Cc1nn2c(COc3ccc(NC(=O)c4ccccc4Cl)cc3)nnc2c2ccccc12 11.3%
O=C(O)c1ccc(N/N=C/c2ccc(-c3ccccc3)cc2)cc1 -7.88%
COc1cccc(CN(C(=O)Cc2c[nH]c3ccccc23)C(C(=O)NC2CCCCC2)c2ccc(C)o2)c1 (stereo not given) 0.794%
CCc1cccc(CC)c1NC(=S)NCC(c1cccnc1)N(C)C (stereo not given) 23.3%
COc1ccc(-c2ccc(-c3noc(-c4ccccc4OC)n3)c(OC)n2)cc1 32.1%
N#Cc1cccc(C(=O)OCC(=O)NCc2ccco2)c1 26.4%
CCOc1ccc(NC(=O)c2ccc(NC(=O)c3cn4c5c(c(N6CCN(C)CC6)c(F)cc5c3=O)OCC4C)cc2)cc1 (stereo not given) 53.8%
O=C(c1ccco1)N1CCCC(c2nc3c(nnn3Cc3ccc(F)cc3)c(=O)[nH]2)C1 (stereo not given) -15.7%
CCOC(=O)N1CCC(N(CCN(C)C)C(=S)Nc2ccc(Oc3ccccc3)cc2)CC1 -6.93%
Cc1noc(NS(=O)(=O)c2ccc(NC(=O)c3ccoc3C)cc2)c1C 19.6%
